The campaign covered roughly 1,300 compounds. About 1,000 (77%) were called active. Not shown: some 7% with an inconclusive outcome. The call rests on the fitted dose curve; in most records, active means well fitted inhibition curve with a large enough effect; inconclusive means small, poorly fitted or top-dose-only effect; inactive means no such curve, though single readings can be large or run the other way. The set was probably picked from earlier hits. The list shows a part of the results.
Experiment: qHTS of small molecules that selectively kill Giardia lamblia: Hit Validation.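 Further: viability measured as ATP content by luminescence so killing lowers signal; trophozoites exposed to compounds for 48 h anaerobically at 37 °C; nearly all actives have a fitted effect of over 65% in size.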
Conditions: Giardia lamblia trophozoite viability, dose-response; series mostly up to 38.3 µM
How it was run: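 HTS viability screen: compound-treated trophozoites (100 cells/well) are kept anaerobic at 37 deg C for 48 hrs, and surviving cells are detected through ATP-dependent luminescence.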
Potency means the concentration at half of the fitted maximal effect.

Structure (SMILES) | Potency
O=c1/c(=C/c2ccc(O)c([N+](=O)[O-])c2)sc2nc3ccccc3n12 | 2.59 µM (active)
COc1ccccc1NC(=O)COc1cccnc1[N+](=O)[O-] | 6.5 µM (active)
COc1cc(C2CC(=O)Oc3cc(C)c(Cl)c(C)c32)cc(OC)c1OC (stereo unspecified) | inactive
COc1ccc(NC(=O)c2ccco2)c(NC(=O)c2ccc([N+](=O)[O-])cc2)c1 | 4.1 µM (active)
O=C(NCC1CCN(Cc2ccccc2F)CC1)Nc1ccccc1F | inactive
COCCn1c(C)cc(C(=O)COc2cccnc2[N+](=O)[O-])c1C | 1.3 µM (active)
CCN1C[C@@H]2[C@@H]3C(=O)N(C)C(=O)[C@@H]3[C@](C)(C1=O)N2C(=O)c1ccc(Cl)c(Cl)c1 | inactive
COc1ccc(-n2nc([N+](=O)[O-])c(=NCCc3ccccc3)n2O)cc1 | 1.16 µM (active)
CCC(=O)N1CCN(c2ccccc2NC(=O)c2ccc([N+](=O)[O-])o2)CC1 | 0.818 µM (active)
Cc1ccc(OCC(=O)N(C)CC(=O)Nc2ccc(Cl)c(C(F)(F)F)c2)c([N+](=O)[O-])n1 | 5.79 µM (active)
O=C(CC12CC3CC(CC(C3)C1)C2)N/N=C/c1ccc([N+](=O)[O-])o1 | 0.918 µM (active)
CCC12CN3CC(CC)(CN(C1)C3c1ccc([N+](=O)[O-])o1)C2=O (stereo unspecified) | 4.1 µM (active)
COc1ccc(N(Cc2ccccc2)C(=O)OC(C)(C)C)c(C(=O)N(C)OC)c1 | inactive
COc1ccc(C2=NCCn3c2c2ccc(C(F)(F)F)cc2[n+]3[O-])cc1 | 0.0729 µM (active)
Cc1ccnc(NC(=S)NC(=O)c2cccs2)c1 | 6.5 µM (active)
O=C(Cc1ccc(Cl)cc1)Nc1ncc([N+](=O)[O-])s1 | 0.818 µM (active)
CCOc1ccccc1NS(=O)(=O)c1c[nH]c(C(=O)OC)c1 | inactive
COc1ccc(-n2nc([N+](=O)[O-])c(=NCCc3ccc(OC)c(OC)c3)n2O)cc1 | 1.16 µM (active)
COc1ccc(Cn2cnc([N+](=O)[O-])c2)cc1[N+](=O)[O-] | 3.26 µM (active)
COc1ccc(C(=O)Nc2ccc3[nH]ccc3c2)cc1 | 0.41 µM (active)
CCc1cccc(NC(=O)CCCSc2nc3ccccc3[nH]2)c1 | inactive

Structure (SMILES) | Potency
Cn1nc(-c2ccc(F)cc2)nc2c(=O)n(C)c(=O)nc1-2 | 0.103 µM (active)
CC1CC(C)C(=NNC(N)=O)C(C(O)CC2CCC(=O)NC2=O)C1 (stereo unspecified) | 0.163 µM (active)
O=C(c1ccc2c3n(nc2c1)-c1ccccc1CO3)N1CCCCC1 | 2.31 µM (active)
O=C(/C=C/c1cccc([N+](=O)[O-])c1)c1ccco1 | 7.29 µM (active)
c1coc(-c2nc3cc4ccccc4cc3nc2-c2ccco2)c1 | 3.65 µM (active)
O=C(Nc1ccc(N2CCN(C(=O)c3ccccc3)CC2)cc1)c1ccc([N+](=O)[O-])o1 | 0.818 µM (active)
O=[N+]([O-])c1ccc2nc(-c3ccc(OC(F)F)cc3)cn2c1 | 2.31 µM (active)
Cn1c(=O)c(=O)n(C)c2cc([N+](=O)[O-])c(N3CCOCC3)cc21 | 4.1 µM (active)
O=C(/C=C/c1ccc([N+](=O)[O-])s1)N1CCCC1 | 1.83 µM (active)
O=S(=O)(Nc1cc(Sc2cccc3cccnc23)c(O)c2ccccc12)c1ccc(F)cc1 | 11.6 µM (active)
Cc1ncc([N+](=O)[O-])n1CCOC(=O)NC(NCc1cccnc1)C(Cl)(Cl)Cl (stereo unspecified) | 0.46 µM (active)
Cc1ccc(OCC(=O)Nc2cc(S(=O)(=O)N3CCOCC3)ccc2Cl)c([N+](=O)[O-])n1 | 4.1 µM (active)
O=[N+]([O-])c1nn(-c2ccccc2)n(O)c1=NCCc1ccccc1 | 3.26 µM (active)
O=[N+]([O-])c1ccc2nc(CO)[nH]c2c1 | 2.31 µM (active)
CC1CCCCC1NC(=O)NC(=O)COC(=O)c1cncc(Br)c1 (stereo unspecified) | inactive
O=[N+]([O-])c1ccc(/C=N/Nc2nc(N3CCCC3)nc(N3CCCC3)n2)o1 | 2.05 µM (active)
CCOC(=O)C1=C(C)N=c2s/c(=C/c3cccc([N+](=O)[O-])c3O)c(=O)n2C1c1ccccc1 (stereo unspecified) | 2.31 µM (active)
Cc1nc2c(o1)C(=O)c1ccccc1C2=Nc1ccccc1 | 6.5 µM (active)
CCOC(=O)C1CCN(c2ccc([N+](=O)[O-])c(C(C)=O)c2)CC1 | 2.31 µM (active)
O=C(Nc1cccc(NC(=O)c2ccc([N+](=O)[O-])o2)c1)c1ccco1 | 0.729 µM (active)
CC(CC(=O)Nc1ncc([N+](=O)[O-])s1)c1ccccc1 (stereo unspecified) | 0.206 µM (active)

Structure (SMILES) | Potency
CC(=O)NC(Cc1ccccc1)C(=O)NC1CCN(c2ncccc2[N+](=O)[O-])CC1 (stereo unspecified) | 1.63 µM (active)
COc1ccc(CNC(=O)COc2cccnc2[N+](=O)[O-])cc1 | 6.5 µM (active)
O=C(N/N=C/c1ccc([N+](=O)[O-])o1)c1cc2c(ccc3ccccc32)o1 | 0.729 µM (active)
Cc1ccc2nc(NC(=O)C3CCCN(S(=O)(=O)c4cnc[nH]4)C3)sc2c1 (stereo unspecified) | inactive
Cc1cccc(NC(=O)c2ccc([N+](=O)[O-])s2)n1 | 3.65 µM (active)
COc1ccccc1Nc1cc(C)nc2c(C)ccc([N+](=O)[O-])c12 | 2.59 µM (active)
O=c1c2ccccc2nc(/C=C/c2ccc([N+](=O)[O-])o2)n1CCCO | 0.579 µM (active)
COc1ccc(NS(=O)(=O)c2cc(NC(=O)c3ccc(=O)[nH]c3)ccc2C)cc1 | inactive
O=C(Nc1ccc(N2CCN(C(=O)c3ccc(Cl)cc3)CC2)cc1)c1ccc([N+](=O)[O-])o1 | 0.579 µM (active)
Cc1ncc([N+](=O)[O-])n1CCOC(=O)C12CC3CC(CC(C3)C1)C2 | 1.3 µM (active)
CC(=O)O[C@@H]1[C@@H](O)CN[C@@H]1Cc1ccccc1 | 0.579 µM (active)
Cc1ccc(CNC(=O)c2cc(S(=O)(=O)N3CCOCC3)cn2C)cc1 | inactive
CN(C)/[N+]([O-])=N/Oc1ccc([N+](=O)[O-])cn1 | 2.59 µM (active)
CN1N/C(=C\c2ccccc2)N=C2C(=O)N(C)C(=O)N=C21 | 0.259 µM (active)
O=C(Nc1ccc(O)c2c(=O)cc(-c3ccccc3Cl)oc12)c1ccc(F)cc1 | inactive
CCN(CC)CCCC(C)Nc1c2ccc(Cl)cc2nc2ccc(OC)cc12 (stereo unspecified) | 0.13 µM (active)
Cc1ccc(OCc2ccc([N+](=O)[O-])cc2)c([N+](=O)[O-])n1 | 3.26 µM (active)
CCc1nn2c(=O)c(S(=O)(=O)Nc3ccc(Cl)cc3)c(C)nc2s1 | inactive
O=C(NN(c1ccccc1)c1ccccc1)c1ccc([N+](=O)[O-])o1 | 1.83 µM (active)

Source: PubChem BioAssay AID588397 (National Center for Advancing Translational Sciences (NCATS), 2011)
